For 40 compounds, cell viability results are on record in the supplement of paper PMC10981050.

Counter-ions that a name gives are not always drawn.

In this experiment the test system is MOLM14. As to the kind of experiment: cell viability relative to vehicle control; higher = less cytotoxic. As to conditions: 10 µM; SRSF2 genotype: SRSF2 P95H/wt. Put shortly: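 CRISPR-edited SRSF2 P95 mutant and isogenic wild-type clones of four leukaemia lines were screened against Selleck bioactive, kinase and epigenetic probe libraries, with identity-inconsistent compounds removed. Compounds were acoustically dispensed into 384-well plates at a single 10 µM dose, with 2000 cells in 50 µL medium per well. After 48 h, supernatant was removed and CellTiter-Glo luminescence was read. Viability was expressed as percent of the on-plate DMSO vehicle control, analysed in Genedata Screener.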
As usually defined, the cell viability is a read-out of living cells in per cent, often relative to untreated cells. Turning to `CCCCCCCCCCCCc1ccc(S(=O)(=O)Nc2nncs2)cc1`, the cell viability is 105%.
As for `C#C[C@]1(O)CC[C@H]2[C@@H]3CCc4cc(O)ccc4[C@H]3CC[C@@]21C` [Ethinyl Estradiol], the figure is 82.4%; as for `C[C@]12CCC(=O)C=C1[C@@H]1C[C@@H]1[C@H]1[C@@H]3[C@@H]4C[C@@H]4[C@@]4(CCC(=O)O4)[C@@]3(C)CC[C@@H]12` [Drospirenone], 83.8%.
On to `CS(=O)(=O)CCNCc1ccc(-c2ccc3ncnc(Nc4ccc(OCc5cccc(F)c5)c(Cl)c4)c3c2)o1` [Lapatinib], for which the cell viability was determined as 75.4%.
As for `C[C@H](CC[C@@]1(O)O[C@H]2C[C@H]3[C@@H]4CC=C5C[C@@H](O[C@@H]6O[C@H](CO)[C@@H](O[C@@H]7O[C@@H](C)[C@H](O)[C@@H](O)[C@H]7O)[C@H](O)[C@H]6O[C@@H]6O[C@@H](C)[C@H](O)[C@@H](O)[C@H]6O)CC[C@]5(C)[C@H]4CC[C@]3(C)[C@H]2[C@@H]1C)CO[C@@H]1O[C@H](CO)[C@@H](O)[C@H](O)[C@H]1O` [Protodioscin], the figure is 0.49%; as for `CC(=NNC(=S)N1CCC1)c1ccccn1`, 1.22%.
Consider `CN(CC(=O)N(Cc1ccc(C2CCCCC2)cc1)c1ccc(C(=O)O)c(O)c1)S(=O)(=O)c1c(F)c(F)c(F)c(F)c1F`, for which the cell viability stood at 0.63%.
To `CNS(=O)(=O)Nc1nccc(Cc2c(C)c3ccc(Oc4ncccn4)cc3oc2=O)c1F` belongs 44.7%; to `CC(C)n1c([C@H](C)Nc2ncnc(N)c2C#N)cc2cccc(-c3ccc(=O)n(C)c3)c2c1=O`, 20.9%; to `CCCN(CCC)C(=O)C1=Cc2ccc(-c3ccc(C(=O)N4CCCC4)cc3)cc2N=C(N)C1` [Motolimod (VTX-2337)], 26.5%.
As for `O=C(O)[C@H]1O[C@@H](Oc2cc3oc(-c4ccc(O)cc4)cc(=O)c3c(O)c2O)[C@H](O)[C@@H](O)[C@@H]1O` [Scutellarin], the figure is 102%.
To `CS(=O)(=O)c1ccc(-c2nnc(/C=C/c3nnc(-c4ccc(C#N)cc4)o3)n2-c2ccccc2Cl)nc1` belongs 106%; to `CC(C)=CCCC(C)=CCCC(C)=CCCC(C)=CCC1=C(C)C(=O)c2ccccc2C1=O` [Vitamin K2], 87.7%; to `OCC(CO)N[C@H]1C[C@](O)(CO)[C@@H](O)[C@H](O)[C@H]1O` [Voglibose], 99.7%.
For the compound `C[C@]12CC[C@@H]3c4ccc(OC(=O)c5ccccc5)cc4CC[C@H]3[C@@H]1CC[C@@H]2O` [Estradiol Benzoate], the cell viability worked out at 82.6%.
Consider `CC(C)(Sc1ccncc1-c1ccc(C#N)c2ccccc12)C(=O)O` [Verinurad (RDEA3170)], for which the cell viability worked out at 95.8%.
With `N#Cc1c(Oc2ccc(F)c(NC(=O)Cc3cccc(C(F)(F)F)c3)c2)ccc2nc(NC(=O)C3CC3)sc12`, the cell viability stood at 36.6%.
Turning to `O=C(CSc1nc2c(c(=O)n1-c1ccccc1)SCC2)Nc1ccc(-c2ccccc2)cn1`, the cell viability worked out at 100%.
As for `C=C(C)C1CC=C(C)CC1` (single isomer, unassigned; (+)) [(+)-Dipentene], the figure is 110%; as for `NC(=O)Nc1cc(-c2cccc(F)c2)sc1C(=O)N[C@H]1CCCNC1`, 1.02%.
To `Cc1[nH]c(=O)c(C#N)cc1-c1ccncc1` [Milrinone (Primacor)] belongs 98.8%; to `NCCCC[C@@H]1NC(=O)[C@@H](Cc2ccc(O)cc2)NC(=O)[C@H](CC(=O)O)NC(=O)CNC(=O)[C@H](CCCN=C(N)N)NC1=O` [Cyclo(RGDyK)], 91.3%.
As to `CCN(Cc1ccncc1)C(=O)C(CO)c1ccccc1` (stereo not given) [Tropicamide], the cell viability was found to be 97.7%.
As for `O=c1c2cc(O)c(O)cc2oc2cc(O)c([C@@H]3O[C@H](CO)[C@@H](O)[C@H](O)[C@H]3O)c(O)c12` [Mangiferin], the figure is 103%; as for `C=CC[S+]([O-])C[C@H](N)C(=O)O` (stereo not given in full) [Alliin], 114%.
As for `CCN1CCN(Cc2ccc(C(=O)Nc3ccc(C)c(Oc4ccc5c(c4)CC(=O)N5)c3)cc2C(F)(F)F)CC1`, the figure is 46.6%; as for `Cc1cc(C)c(-c2csc(NC(=O)c3ccccc3)n2)c(C)c1`, 45%; as for `COc1ccccc1OCC(O)CN1CCN(CC(=O)Nc2c(C)cccc2C)CC1` (stereo not given) [Ranolazine dihydrochloride], 98.8%.
To `COc1cc2c(=O)c(-c3ccc(O)cc3)coc2cc1O[C@@H]1O[C@H](CO)[C@@H](O)[C@H](O)[C@H]1O` [Glycitin] belongs 97.1%; to `C#C[C@]1(O)CC[C@H]2[C@@H]3CCc4cc(OC5CCCC5)ccc4[C@H]3CC[C@@]21C` [Quinestrol], 78.8%.
For the compound `CC(C)(Cc1ccc2ccccc2c1)NC[C@@H](O)COc1cccc(Cl)c1C#N`, the cell viability was determined as 8.56%.
As for `CC(=O)[C@@]1(O)CC[C@H]2[C@@H]3C[C@H](C)C4=CC(=O)CC[C@]4(C)[C@H]3CC[C@@]21C` [Medroxyprogesterone], the figure is 103%; as for `CCOC(=O)[C@H](CCc1ccccc1)N[C@@H](C)C(=O)N1[C@H](C(=O)O)C[C@@H]2CCC[C@@H]21` [Ramipril (Altace)], 88.2%.
Regarding `CCCCS(=O)(=O)N[C@@H](Cc1ccc(OCCCCC2CCNCC2)cc1)C(=O)O` [Tirofiban Hydrochloride], the cell viability was found to be 101%.
On to `CC(C)n1nc(-c2cc3cc(O)ccc3[nH]2)c2c(N)ncnc21` [Torkinib (PP242)], for which the cell viability amounted to 12.8%.
Regarding `O.O.O.O.O.O.O.[Cl][La]([Cl])[Cl]` [Lanthanum(III) chloride heptahydrate], the cell viability is 107%.
Turning to `CC(C)c1c2cc(-c3ccnc(NC4CCC(NC5CCOCC5)CC4)n3)ccc2nn1C` (stereo not given), the cell viability was 0.76%.
For the compound `COc1cc(N2CCC(N3CCN(C)CC3)CC2)ccc1Nc1ncnc(Nc2ccccc2S(=O)(=O)C(C)C)n1`, the cell viability was 28.4%.
As for `C#C[C@]1(O)CC[C@H]2[C@@H]3CCC4=CC(=O)CC[C@@H]4[C@H]3CC[C@@]21CC` [Levonorgestrel (Levonelle)], the figure is 104%; as for `NC(=O)c1cccc2cn(-c3ccc([C@@H]4CCCNC4)cc3)nc12` [MK-4827(Niraparib) tosylate], 21.4%.
